Source: the supplement of paper PMC10849652
The full data set covers some 7,900 targets. This sample favours those with a hit. About 0.6% of all pairs of compound and target were hits.

Each target was assayed with CC[C@H](C)N1C=C(C2=C(C=C(C=C21)C3=CN=C(C=C3)N4CCNCC4)C(=O)NCC5=C(C=C(NC5=O)C)C)C (assay: log2 fold change, soluble protein after heating vs DMSO (PISA); higher = thermal stabilisation; K562 cells, 10 uM, 30 min; active = over 0.2 and 3.5 SD of the protein, either way, in both replicates (recomputed)).
Outline: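 K562 cells at 2×10^6 cells/mL were treated with 10 μM compound for 30 min. Aliquots were heated for 3 min across 48°C-58°C, pooled, and extracted in PBS with 0.5% NP-40 at 4°C; soluble protein was the supernatant after 21,000xg for 90 min. Soluble protein was quantified by TMTpro 16plex LC-MS/MS with channel sums equalised, and reported as log2 fold change in thermal stability against DMSO controls, with values from duplicates.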

Chain of UniProt Q9BWU1 (Q9BWU1 whole entry, looked up): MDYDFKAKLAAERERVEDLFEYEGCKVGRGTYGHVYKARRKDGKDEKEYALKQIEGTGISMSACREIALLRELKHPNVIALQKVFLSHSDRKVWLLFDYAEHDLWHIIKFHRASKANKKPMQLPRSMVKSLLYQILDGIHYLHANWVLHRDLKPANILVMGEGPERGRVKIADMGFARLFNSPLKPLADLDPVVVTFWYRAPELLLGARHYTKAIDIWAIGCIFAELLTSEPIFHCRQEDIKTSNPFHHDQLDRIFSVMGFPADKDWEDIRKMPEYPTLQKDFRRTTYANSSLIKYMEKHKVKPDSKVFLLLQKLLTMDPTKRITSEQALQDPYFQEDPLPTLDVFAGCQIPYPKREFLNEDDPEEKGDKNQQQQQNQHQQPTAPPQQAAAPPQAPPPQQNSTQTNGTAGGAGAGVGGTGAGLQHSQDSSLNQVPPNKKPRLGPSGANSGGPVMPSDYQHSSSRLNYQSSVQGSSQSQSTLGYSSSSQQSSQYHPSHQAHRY
Chain of UniProt P24311 (P24311 whole entry, looked up): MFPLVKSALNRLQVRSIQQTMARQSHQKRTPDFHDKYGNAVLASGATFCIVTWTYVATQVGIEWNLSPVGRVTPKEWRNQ
Chain of UniProt O95273 (O95273 whole entry, looked up): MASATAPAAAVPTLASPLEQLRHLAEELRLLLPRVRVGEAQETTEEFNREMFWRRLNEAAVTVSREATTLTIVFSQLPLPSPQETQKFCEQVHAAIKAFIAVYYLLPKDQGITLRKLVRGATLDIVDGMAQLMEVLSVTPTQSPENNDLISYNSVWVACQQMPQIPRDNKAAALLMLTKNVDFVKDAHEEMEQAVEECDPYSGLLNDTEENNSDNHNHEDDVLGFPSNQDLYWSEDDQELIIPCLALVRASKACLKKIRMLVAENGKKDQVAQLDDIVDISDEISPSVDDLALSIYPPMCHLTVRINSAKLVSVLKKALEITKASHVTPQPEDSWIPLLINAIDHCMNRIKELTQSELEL
Chain of UniProt O43529 (O43529 whole entry, looked up): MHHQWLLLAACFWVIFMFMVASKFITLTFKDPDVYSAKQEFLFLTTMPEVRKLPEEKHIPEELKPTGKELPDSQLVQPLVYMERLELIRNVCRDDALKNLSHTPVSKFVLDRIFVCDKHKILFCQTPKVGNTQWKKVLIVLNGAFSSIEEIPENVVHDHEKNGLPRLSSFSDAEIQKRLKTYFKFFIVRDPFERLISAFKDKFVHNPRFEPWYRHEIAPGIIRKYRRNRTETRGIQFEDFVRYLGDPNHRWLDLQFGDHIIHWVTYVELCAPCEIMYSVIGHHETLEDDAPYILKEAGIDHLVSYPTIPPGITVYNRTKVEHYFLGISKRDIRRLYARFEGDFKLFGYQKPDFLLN
Chain of UniProt Q69YH5 (Q69YH5 whole entry, looked up): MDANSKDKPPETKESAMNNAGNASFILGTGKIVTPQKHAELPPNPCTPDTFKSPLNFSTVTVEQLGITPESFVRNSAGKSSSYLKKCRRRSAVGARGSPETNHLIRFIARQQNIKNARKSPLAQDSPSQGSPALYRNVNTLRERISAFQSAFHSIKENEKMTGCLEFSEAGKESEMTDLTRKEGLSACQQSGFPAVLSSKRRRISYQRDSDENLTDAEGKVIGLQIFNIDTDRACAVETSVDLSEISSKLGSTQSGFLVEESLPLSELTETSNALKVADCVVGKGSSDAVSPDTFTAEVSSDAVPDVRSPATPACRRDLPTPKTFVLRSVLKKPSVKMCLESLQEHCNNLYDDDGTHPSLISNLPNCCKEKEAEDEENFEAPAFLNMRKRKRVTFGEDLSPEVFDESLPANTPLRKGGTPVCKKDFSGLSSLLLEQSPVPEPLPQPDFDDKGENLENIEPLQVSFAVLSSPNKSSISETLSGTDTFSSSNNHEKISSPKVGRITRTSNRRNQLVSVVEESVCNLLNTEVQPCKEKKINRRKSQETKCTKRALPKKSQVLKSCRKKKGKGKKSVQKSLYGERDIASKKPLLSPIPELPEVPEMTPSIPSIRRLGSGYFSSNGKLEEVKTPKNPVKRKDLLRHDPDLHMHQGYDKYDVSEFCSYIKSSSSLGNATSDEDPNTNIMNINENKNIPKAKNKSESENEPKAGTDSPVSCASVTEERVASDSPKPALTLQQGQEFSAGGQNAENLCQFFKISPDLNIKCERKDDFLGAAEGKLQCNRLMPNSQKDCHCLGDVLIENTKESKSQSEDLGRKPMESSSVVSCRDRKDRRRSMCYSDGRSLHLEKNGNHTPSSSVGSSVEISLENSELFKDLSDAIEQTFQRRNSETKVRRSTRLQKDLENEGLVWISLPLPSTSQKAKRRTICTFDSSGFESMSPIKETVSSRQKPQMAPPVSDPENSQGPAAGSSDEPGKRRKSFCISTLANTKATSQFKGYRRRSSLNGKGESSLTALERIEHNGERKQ
Chain of UniProt Q14061 (Q14061 whole entry, looked up): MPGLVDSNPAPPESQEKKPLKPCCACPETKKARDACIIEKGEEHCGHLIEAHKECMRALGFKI
Chain of UniProt Q92851 (Q92851 whole entry, looked up): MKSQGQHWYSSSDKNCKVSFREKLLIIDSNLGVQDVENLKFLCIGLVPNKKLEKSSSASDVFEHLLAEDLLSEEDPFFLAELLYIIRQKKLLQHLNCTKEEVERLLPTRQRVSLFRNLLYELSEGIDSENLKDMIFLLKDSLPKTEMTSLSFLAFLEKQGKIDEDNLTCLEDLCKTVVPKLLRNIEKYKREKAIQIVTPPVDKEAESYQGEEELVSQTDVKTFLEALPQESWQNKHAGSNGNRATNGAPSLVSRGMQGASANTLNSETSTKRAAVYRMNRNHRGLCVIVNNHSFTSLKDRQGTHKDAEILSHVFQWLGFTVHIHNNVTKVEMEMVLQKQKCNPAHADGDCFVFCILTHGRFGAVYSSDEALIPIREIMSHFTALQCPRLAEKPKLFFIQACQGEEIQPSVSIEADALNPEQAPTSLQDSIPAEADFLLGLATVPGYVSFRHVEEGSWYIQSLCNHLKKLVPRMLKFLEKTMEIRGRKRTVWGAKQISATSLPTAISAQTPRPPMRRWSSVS
Chain of UniProt P46527 (P46527 whole entry, looked up): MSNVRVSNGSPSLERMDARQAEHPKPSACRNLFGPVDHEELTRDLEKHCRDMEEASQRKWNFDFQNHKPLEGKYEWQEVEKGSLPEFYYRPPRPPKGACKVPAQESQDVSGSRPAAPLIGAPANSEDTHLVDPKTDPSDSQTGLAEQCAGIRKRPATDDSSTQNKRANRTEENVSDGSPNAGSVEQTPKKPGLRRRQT
Chain of UniProt Q8WUD6 (Q8WUD6 whole entry, looked up): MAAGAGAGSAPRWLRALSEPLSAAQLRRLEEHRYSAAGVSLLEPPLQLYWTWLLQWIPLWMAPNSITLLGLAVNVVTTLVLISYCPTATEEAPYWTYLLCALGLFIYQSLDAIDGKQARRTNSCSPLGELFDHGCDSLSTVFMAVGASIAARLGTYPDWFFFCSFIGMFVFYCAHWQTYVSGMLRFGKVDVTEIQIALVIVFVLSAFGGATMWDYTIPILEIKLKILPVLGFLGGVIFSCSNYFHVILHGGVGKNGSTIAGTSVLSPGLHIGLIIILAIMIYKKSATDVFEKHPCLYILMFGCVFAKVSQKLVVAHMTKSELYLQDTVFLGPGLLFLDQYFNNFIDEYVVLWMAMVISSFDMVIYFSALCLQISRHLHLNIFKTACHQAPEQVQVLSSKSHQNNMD
Chain of UniProt Q96MX0 (Q96MX0 whole entry, looked up): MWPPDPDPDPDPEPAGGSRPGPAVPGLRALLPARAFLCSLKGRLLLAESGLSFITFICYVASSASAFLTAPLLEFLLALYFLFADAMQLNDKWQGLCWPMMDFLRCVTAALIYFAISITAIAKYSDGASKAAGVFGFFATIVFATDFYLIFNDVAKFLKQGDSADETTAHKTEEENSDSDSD
Chain of UniProt Q9P0B6 (Q9P0B6 whole entry, looked up): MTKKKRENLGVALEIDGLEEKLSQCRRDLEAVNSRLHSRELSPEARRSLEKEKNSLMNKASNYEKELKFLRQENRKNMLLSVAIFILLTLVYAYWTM
Chain of UniProt Q6P5X5 (Q6P5X5 whole entry, looked up): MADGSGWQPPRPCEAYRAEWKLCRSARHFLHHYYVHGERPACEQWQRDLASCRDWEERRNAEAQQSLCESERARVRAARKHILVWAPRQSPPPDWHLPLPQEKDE
Chain of UniProt Q14746 (Q14746 whole entry, looked up): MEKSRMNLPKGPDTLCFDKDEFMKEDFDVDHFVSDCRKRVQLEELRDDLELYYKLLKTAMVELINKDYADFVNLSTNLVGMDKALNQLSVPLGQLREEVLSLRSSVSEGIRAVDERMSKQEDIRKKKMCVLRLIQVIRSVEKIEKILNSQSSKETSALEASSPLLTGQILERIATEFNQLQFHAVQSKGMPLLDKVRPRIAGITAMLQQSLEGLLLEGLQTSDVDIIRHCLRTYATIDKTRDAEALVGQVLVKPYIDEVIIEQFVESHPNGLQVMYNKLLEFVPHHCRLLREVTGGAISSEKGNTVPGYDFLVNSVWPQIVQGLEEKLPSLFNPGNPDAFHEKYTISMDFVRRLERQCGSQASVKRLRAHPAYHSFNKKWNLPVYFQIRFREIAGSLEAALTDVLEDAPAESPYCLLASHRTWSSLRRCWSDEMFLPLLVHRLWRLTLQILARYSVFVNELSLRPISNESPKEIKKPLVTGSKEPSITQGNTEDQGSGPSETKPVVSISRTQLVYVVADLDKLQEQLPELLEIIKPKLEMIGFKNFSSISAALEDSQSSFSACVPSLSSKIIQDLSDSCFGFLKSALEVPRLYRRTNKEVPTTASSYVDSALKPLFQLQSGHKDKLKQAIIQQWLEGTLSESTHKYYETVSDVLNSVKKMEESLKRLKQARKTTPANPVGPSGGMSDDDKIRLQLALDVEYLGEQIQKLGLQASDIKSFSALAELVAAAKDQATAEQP
Chain of UniProt Q7Z4R8 (Q7Z4R8 whole entry, looked up): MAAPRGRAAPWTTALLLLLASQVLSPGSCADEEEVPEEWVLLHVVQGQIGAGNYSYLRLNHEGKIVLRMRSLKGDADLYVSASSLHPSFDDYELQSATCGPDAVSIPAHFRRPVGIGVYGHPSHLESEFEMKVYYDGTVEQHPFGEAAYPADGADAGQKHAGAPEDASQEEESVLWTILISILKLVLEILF

log2 fold change, inactive:
CHPT1 (UniProt Q8WUD6) 0.119, C22orf39 (UniProt Q6P5X5) -0.042, CASP10 isoform 4 (UniProt Q92851) 0.015, COPS3 isoform 2 (UniProt Q9UNS2) 0.001, COX7B (UniProt P24311) -0.052, CCNT2 (UniProt O60583) 0.056, CDK5 (UniProt Q00535) 0.095, CCDC167 (UniProt Q9P0B6) -0.029, C6orf120 (UniProt Q7Z4R8) 0.019, C9orf72 (UniProt Q96LT7) 0.062, CDK19 (UniProt Q9BWU1) 0.069, CASP9 (UniProt P55211) 0.008, COG2 (UniProt Q14746) -0.357, CCNDBP1 (UniProt O95273) 0.133, COX17 (UniProt Q14061) 0.044, CHAF1A (UniProt Q13111) 0.036, CRYM-AS1 (UniProt A6NIL9) 0.233, CORO2A (UniProt Q92828) 0.01, CSNK1D (UniProt P48730) 0, CDCA2 (UniProt Q69YH5) -0.131, CMTM3 (UniProt Q96MX0) -0.061, CDKN1B (UniProt P46527) -0.083, CHST10 (UniProt O43529) 0.002, CLN8 (UniProt Q9UBY8) 0.077
